In PubChem BioAssay (EPA / NIEHS):
Records with an inconclusive call do not appear. A structure can be active in one record and inactive in another. Active and inactive are the calls of the source. The calls were made as follows, unless noted: active = hit-call score of the fitted dose curve at least 0.9, where 1 is the maximum; inactive = score below 0.9.

Tests used:
[1] = target: Retinoic acid receptor alpha (Homo sapiens) (UniProt P10276); experiment: ATG_DR5_RAR_CIS: Attagene CIS-FACTORIAL HepG2 Assay for human Retinoic Acid Receptor Alpha (RARE), DR5 submotif (AID 2282934); conditions: HepG2 Attagene cis-factorial RARE DR5 reporter, mRNA; actives raise or lower the signal;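 as to AC50: reporter responds to endogenous RAR alpha beta and gamma in HepG2 not RARA alone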
Summary of the method: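 HepG2, transient cis-reporter transfection, 24 h exposure. mRNA readout: RT-PCR, FAM label, HpaI cut, capillary electrophoresis. DMSO baseline, gain/loss fitting.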

[2] = ATG_GATA_CIS: Attagene CIS-FACTORIAL HepG2 Assay for human GATA Binding Protein (AID 2282944); conditions: HepG2 GATA cis-element reporter, Attagene multiplex mRNA; actives raise or lower the signal
Summary of the method: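 HepG2 cells transiently transfected with multiplexed cis-element reporter units reflecting endogenous transcription factor activity; reporter mRNA measured after 24 h dosing by RT-PCR, 6-FAM labeling, HpaI digestion and capillary electrophoresis. Bidirectional fitting versus DMSO baseline.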

[3] = ATG_PBREM_CIS: Attagene CIS-FACTORIAL HepG2 Assay for human Phenobarbital-responsive Enhancer Module (PBREM) (AID 2282955); conditions: HepG2 PBREM cis-reporter, Attagene multiplexed transcription; actives raise or lower the signal
Summary of the method: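 Cells were transfected with cis-element reporter units and treated for 24 h, after which RNA was extracted and reporter transcripts measured by RT-PCR and capillary electrophoresis.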

[4] = ATG_PPRE_CIS: Attagene CIS-FACTORIAL HepG2 Assay for human Peroxisome Proliferator-activated Response Element (PPRE) (AID 2282958); conditions: HepG2 PPRE cis-element reporter, Attagene transcription factor profiling; actives raise or lower the signal
Summary of the method: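 In this cell-based multiplex, a PPRE cis element drives a reporter sequence in transiently transfected HepG2 cells. Following 24 h treatment, labeled cDNA amplicons are sized and quantified by capillary electrophoresis, with DMSO defining baseline.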

[5] = target: Oxysterols receptor LXR-beta (Homo sapiens) (UniProt P55055); experiment: ATG_LXRb_TRANS: Attagene TRANS-FACTORIAL HepG2 Assay for human Liver X Receptor beta (LXRb) (AID 2282981; active = hit-call score of the fitted dose curve at least 0.9, where 1 is the maximum); conditions: HepG2 Attagene TRANS GAL4-LXRb reporter, mRNA
Summary of the method: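 After 24 h chemical treatment of transfected HepG2 cells carrying exogenous NR-Gal4 chimeras, reporter mRNA was quantified by fluorescent RT-PCR and capillary electrophoresis; activity taken as increase over DMSO controls.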

[6] = target: Hepatocyte nuclear factor 4-alpha (Homo sapiens) (UniProt P41235); experiment: ATG_HNF4a_TRANS: Attagene TRANS-FACTORIAL HepG2 Assay for human Hepatocyte Nuclear Factor 4 alpha (HNF4a) (AID 2282982; active = hit-call score of the fitted dose curve at least 0.9, where 1 is the maximum); conditions: HepG2 HNF4a transactivation reporter, mRNA readout
Summary of the method: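 Activity of an exogenous HNF4a–Gal4 fusion scored as induced GAL4-UAS reporter transcripts after 24 h chemical exposure of transfected human HepG2 cells. Read-out via RT-PCR with 6-FAM labelling and capillary electrophoresis; rise over DMSO baseline.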

[7] = ATG_NF_kB_CIS: Attagene CIS-FACTORIAL HepG2 Assay for human Nuclear Factor Kappa B (NF-kB) (AID 2282991); conditions: HepG2 Attagene cis-factorial NF-kB reporter mRNA; actives raise or lower the signal
Summary of the method: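 Measures mRNA induction of an NF-kB-responsive cis-element reporter in HepG2 cells transfected with multiple reporter units, sampled 24 h post-dosing; quantified by fluorescence after RT-PCR and capillary electrophoresis, fitted for activation or inhibition against DMSO.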

[8] = target: Nuclear receptor subfamily 1 group I member 2 (Homo sapiens) (UniProt O75469); experiment: ATG_PXR_TRANS: Attagene TRANS-FACTORIAL HepG2 Assay for human Pregnane X Receptor (PXR) (AID 2283008; active = hit-call score of the fitted dose curve at least 0.9, where 1 is the maximum)
Summary of the method: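 Transactivation by exogenous PXR–GAL4 fusion measured as reporter transcript induction after 24 h compound treatment of transfected human HepG2 cells. Read-out via RT-PCR and capillary electrophoresis of labelled fragments, fitted upward relative to DMSO.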

[9] = CCTE_Harrill_HTTr_CellCount_MCF7: CCTE's Cell Proliferation Assessment for the High-Throughput Transcriptomics (HTTr) Platform, Harrill Lab (AID 2284012; active = hit-call score of the fitted dose curve at least 0.9, where 1 is the maximum;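 also: cells exposed to compound for six hours; intended direction is loss of nuclei count meaning fewer cells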)
Summary of the method: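 Cell count served as viability reporter: loss of Hoechst-stained nuclei, counted by high content imaging, marks decreased growth or survival. Exposure was 6 h in MCF-7 cells across eight concentrations, with DMSO as baseline.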

[10] = read-out: Vascular cell adhesion molecule 1 (VCAM1), VCAM1 (gene 7412); experiment: BSK_LPS_VCAM1: BioMAP Diversity Plus: LPS Assay for Vascular cell adhesion molecule 1 (VCAM1) Biomarker Activity (AID 2283086); conditions: primary human HUVEC with PBMC; actives raise or lower the signal
Summary of the method: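 Cells are dosed in an LPS-stimulated endothelial/mononuclear co-culture and, after 24 h, VCAM-1 is quantified by ELISA. Activity in either direction is fitted relative to the DMSO negative control.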

[11] = read-out: CD38, CD38 (gene 952); experiment: BSK_SAg_CD38: BioMAP Diversity Plus: SAg Assay for CD38 Biomarker Activity (AID 2283087); conditions: primary human HUVEC with PBMC; actives raise or lower the signal
Summary of the method: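 CD38 quantified by ELISA (fluorescence) in a superantigen-activated endothelial cell–PBMC co-culture at 24 h post-dose. Activity fitted in both directions relative to DMSO; parallel SRB and Alamar Blue cytotoxicity read-outs.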

[12] = read-out: Monocyte Chemoattractant Protein-1 (MCP1), CCL2 (gene 6347); experiment: BSK_SAg_MCP1: BioMAP Diversity Plus: SAg Assay for Monocyte Chemoattractant Protein-1 (MCP1) Biomarker Activity (AID 2283090); conditions: primary human HUVEC with PBMC; actives raise or lower the signal
Summary of the method: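 Values derive from bidirectional fitting of ELISA-measured MCP1 against DMSO controls. Readings were taken 24 h after dosing human vascular endothelial cells co-cultured with peripheral blood mononuclear cells under superantigen stimulation.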

[13] = read-out: E-selectin (Homo sapiens) (UniProt P16581); experiment: BSK_SAg_Eselectin: BioMAP Diversity Plus: SAg Assay for Eselectin Biomarker Activity (AID 2283091); conditions: primary human HUVEC with PBMC; actives raise or lower the signal
Summary of the method: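 Cell-surface E-selectin is read by ELISA at 24 h in the SAg co-culture of HUVEC and PBMC. Curves are fitted in both directions relative to DMSO. Parallel SRB total-protein staining tracks overt toxicity.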

[14] = read-out: Monokine induced gamma interferon (MIG), CXCL9 (gene 4283); experiment: BSK_SAg_MIG: BioMAP Diversity Plus: SAg Assay for Monokine induced gamma interferon (MIG) Biomarker Activity (AID 2283092); conditions: primary human HUVEC with PBMC; actives raise or lower the signal
Summary of the method: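 ELISA readout of MIG/CXCL9; primary human umbilical vein endothelial cells co-cultured with peripheral blood mononuclear cells; 24 h post-dose; gain/loss fit vs DMSO baseline.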

[15] = BSK_SAg_PBMCCytotoxicity: PBMC Cytotoxicity Assessment in the BioMAP Diversity Plus: SAg Assay (AID 2283093); conditions: primary human HUVEC with PBMC;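 also: PBMC viability measured as Alamar Blue reduction fluorescence at 546/580 nm; fitted both ways against DMSO so a hit may be loss or gain of signal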;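 as to AC50: PBMC superantigen activated with SEB plus TSST-1 one hour after compound addition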
Summary of the method: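 Alamar Blue reduction (6 h, ex/em 546/580 nm) read after 90 h culture of PBMC pre-dosed 1 h then stimulated with SEB plus TSST-1, 20 ng/mL each. Gain or loss of signal fitted relative to DMSO.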

[16] = read-out: Interleukin-8 (IL8), CXCL8 (gene 3576); experiment: BSK_SAg_IL8: BioMAP Diversity Plus: SAg Assay for Interleukin-8 (IL8) Biomarker Activity (AID 2283094); conditions: primary human HUVEC with PBMC; actives raise or lower the signal
Summary of the method: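 Chemicals were dosed onto a human endothelial–PBMC co-culture, and IL-8 was quantified by ELISA after 24 h. Both increases and decreases were fitted relative to DMSO.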

[17] = BSK_SAg_Proliferation: Cell Proliferation Assessment in the BioMAP Diversity Plus: SAg Assay (AID 2283095); conditions: primary human HUVEC with PBMC;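 also: relative cell number as total protein by SRB absorbance in sub-confluent culture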
Summary of the method: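 Absorbance of sulforhodamine B at 560 nm reports total protein in a human vascular endothelial/PBMC co-culture after 96 h chemical exposure. Gain or loss of signal is fitted in both directions against DMSO.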

[18] = BSK_SAg_SRB: Viability Assessment in the BioMAP Diversity Plus: SAg Assay (AID 2283096); conditions: primary human HUVEC with PBMC;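 also: cells read one day after compound addition; hits may be either gain or loss of signal compared with DMSO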
Summary of the method: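 SRB absorbance at 560 nm served as the viability read-out. Cells (HUVEC plus peripheral blood mononuclear cells) were TCA-fixed and stained 24 h post-dosing; activity fitted in both directions against DMSO controls.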

[19] = read-out: Collagen I, COL1A1 (gene 1277); experiment: BSK_hDFCGF_CollagenI: BioMAP Diversity Plus: hDFCGF Assay for Collagen I Biomarker Activity (AID 2284250); conditions: primary human foreskin fibroblasts
Summary of the method: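 Collagen I ELISA, primary human foreskin fibroblasts, 24 h chemical exposure, DMSO = negative control/baseline, positive fitting direction.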

[20] = read-out: Monocyte Chemoattractant Protein-1 (MCP1), CCL2 (gene 6347); experiment: BSK_hDFCGF_MCP1: BioMAP Diversity Plus: hDFCGF Assay for Monocyte Chemoattractant Protein-1 (MCP1) Biomarker Activity (AID 2284285); conditions: primary human foreskin fibroblasts
Summary of the method: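 MCP-1 ELISA readout was taken 24 hours after dosing primary human dermal fibroblasts in the hDFCGF system, with DMSO as baseline. Parallel sulforhodamine B staining of total protein tracked overt cytotoxicity.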

Measured: AC50

Sequence of Oxysterols receptor LXR-beta (Homo sapiens) (P55055 whole entry, looked up, the tested form may be a part): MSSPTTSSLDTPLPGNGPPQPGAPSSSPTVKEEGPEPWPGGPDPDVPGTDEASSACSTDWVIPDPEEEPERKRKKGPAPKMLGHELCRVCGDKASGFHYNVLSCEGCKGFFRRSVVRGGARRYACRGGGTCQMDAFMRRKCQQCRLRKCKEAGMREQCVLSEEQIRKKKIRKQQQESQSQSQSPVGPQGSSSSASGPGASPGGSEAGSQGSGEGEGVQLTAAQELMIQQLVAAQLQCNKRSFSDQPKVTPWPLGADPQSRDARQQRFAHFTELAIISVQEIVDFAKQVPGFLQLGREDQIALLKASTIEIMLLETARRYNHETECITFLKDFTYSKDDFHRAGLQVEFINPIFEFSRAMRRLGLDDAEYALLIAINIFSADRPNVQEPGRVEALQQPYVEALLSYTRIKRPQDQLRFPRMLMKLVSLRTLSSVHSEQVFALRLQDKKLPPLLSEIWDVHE
Sequence of Hepatocyte nuclear factor 4-alpha (Homo sapiens) (P41235 whole entry, looked up, the tested form may be a part): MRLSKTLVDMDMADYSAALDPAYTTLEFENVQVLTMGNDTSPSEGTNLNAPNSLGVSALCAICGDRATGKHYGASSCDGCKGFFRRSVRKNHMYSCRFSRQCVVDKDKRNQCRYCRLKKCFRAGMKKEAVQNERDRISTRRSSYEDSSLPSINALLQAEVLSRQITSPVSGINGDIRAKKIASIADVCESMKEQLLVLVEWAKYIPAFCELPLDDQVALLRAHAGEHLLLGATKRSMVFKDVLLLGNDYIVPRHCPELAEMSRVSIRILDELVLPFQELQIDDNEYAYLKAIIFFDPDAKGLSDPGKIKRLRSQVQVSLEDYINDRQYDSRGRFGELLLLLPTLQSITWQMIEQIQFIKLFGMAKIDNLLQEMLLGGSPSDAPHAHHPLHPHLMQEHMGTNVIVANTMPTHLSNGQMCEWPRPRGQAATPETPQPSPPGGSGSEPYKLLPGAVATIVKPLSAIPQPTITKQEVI
Sequence of Nuclear receptor subfamily 1 group I member 2 (Homo sapiens) (O75469 whole entry, looked up, the tested form may be a part): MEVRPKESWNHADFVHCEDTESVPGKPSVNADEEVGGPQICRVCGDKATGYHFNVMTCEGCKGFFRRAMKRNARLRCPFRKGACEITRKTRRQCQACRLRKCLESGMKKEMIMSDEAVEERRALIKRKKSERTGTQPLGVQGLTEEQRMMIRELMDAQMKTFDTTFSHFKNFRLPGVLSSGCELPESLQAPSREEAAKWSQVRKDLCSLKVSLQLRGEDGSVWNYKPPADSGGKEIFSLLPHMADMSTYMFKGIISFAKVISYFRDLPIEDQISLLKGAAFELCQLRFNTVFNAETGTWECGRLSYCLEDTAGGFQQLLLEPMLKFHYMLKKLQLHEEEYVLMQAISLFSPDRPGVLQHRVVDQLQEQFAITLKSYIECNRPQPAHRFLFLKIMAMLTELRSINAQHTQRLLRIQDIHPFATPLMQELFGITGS
Sequence of E-selectin (Homo sapiens) (P16581 whole entry, looked up): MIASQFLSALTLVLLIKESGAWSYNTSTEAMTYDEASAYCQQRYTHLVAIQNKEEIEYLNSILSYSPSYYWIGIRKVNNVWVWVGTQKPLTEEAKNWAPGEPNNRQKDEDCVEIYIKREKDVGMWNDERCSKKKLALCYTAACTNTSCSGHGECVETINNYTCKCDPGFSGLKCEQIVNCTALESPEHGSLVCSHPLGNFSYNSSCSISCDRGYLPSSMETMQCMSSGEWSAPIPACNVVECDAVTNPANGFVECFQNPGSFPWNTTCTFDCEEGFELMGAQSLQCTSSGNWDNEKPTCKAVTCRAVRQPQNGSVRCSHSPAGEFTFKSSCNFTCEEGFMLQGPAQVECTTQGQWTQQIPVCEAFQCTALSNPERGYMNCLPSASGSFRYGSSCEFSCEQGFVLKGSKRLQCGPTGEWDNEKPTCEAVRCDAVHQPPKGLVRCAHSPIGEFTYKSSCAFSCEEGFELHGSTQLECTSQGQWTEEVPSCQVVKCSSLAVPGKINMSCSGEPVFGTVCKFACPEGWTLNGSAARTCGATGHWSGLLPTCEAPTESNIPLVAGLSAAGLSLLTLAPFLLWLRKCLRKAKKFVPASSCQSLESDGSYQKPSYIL
Sequence of Retinoic acid receptor alpha (Homo sapiens) (P10276 whole entry, looked up): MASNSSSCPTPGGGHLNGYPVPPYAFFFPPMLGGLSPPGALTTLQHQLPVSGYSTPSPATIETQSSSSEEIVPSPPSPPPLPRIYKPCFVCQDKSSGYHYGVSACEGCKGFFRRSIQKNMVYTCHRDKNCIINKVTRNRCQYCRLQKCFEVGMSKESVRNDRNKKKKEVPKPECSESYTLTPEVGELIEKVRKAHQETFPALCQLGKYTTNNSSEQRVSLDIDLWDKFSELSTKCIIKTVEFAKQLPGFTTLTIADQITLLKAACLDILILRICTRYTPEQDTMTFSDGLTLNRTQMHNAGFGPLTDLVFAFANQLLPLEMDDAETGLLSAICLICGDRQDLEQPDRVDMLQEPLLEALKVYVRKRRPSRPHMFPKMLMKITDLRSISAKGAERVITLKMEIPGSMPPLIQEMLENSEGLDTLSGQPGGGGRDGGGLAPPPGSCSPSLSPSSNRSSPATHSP

Oc1ccc(Cl)cc1C1CCCC1
inactive: [1] | [3] | [4] | [5] | [6] | [7] | [9]
active: [2] 33.4 µM | [8] 9.24 µM

CC(C)C1OCCN1CCOC(=O)NCCCCCCNC(=O)OCCN1CCOC1C(C)C (stereo unspecified)
inactive: [10] | [11] | [12] | [13] | [14] | [15] | [16] | [17] | [18] | [19] | [20]
active: [19] 1.44 µM | [20] 0.149 µM

O=C(CC(C(=O)OC1CCCCC1)S(=O)(=O)O)OC1CCCCC1 (stereo unspecified)
inactive: [1] | [3] | [4] | [6] | [7] | [8]

c1ccc2c(c1)Oc1ccccc1S2
inactive: [2] | [3] | [7] | [8]

CC(C)CC(=O)CC(C)CC(C)C (stereo unspecified)
active: [15] 33.3 µM
not listed: [2] | [6] | [9] | [19] | [20]
inactive: all other assays above

O=C(Oc1ccccc1)c1ccccc1
inactive: [1] | [3] | [4] | [5] | [6] | [7] | [8] | [9]

c1ccc(CNc2ncnc3nc[nH]c23)cc1
inactive: [1] | [3] | [5] | [6] | [7] | [8] | [9]

CCCCCCCCCCCCCCCCCC[N+](C)(C)C
inactive: [5]
active: [1] 42.5 µM | [2] 38.7 µM | [3] 45.4 µM | [4] 6.2 µM | [6] 37.3 µM | [7] 3.31 µM | [8] 25 µM | [10] 7.96 µM | [11] 5 µM | [12] 6.02 µM | [13] 9.19 µM | [14] 8.07 µM | [15] 3.16 µM | [16] 8.34 µM | [17] 0.995 µM | [18] 3.82 µM

COc1cc(CNC(=O)CCCC/C=C/C(C)C)ccc1O
active: [20] 0.508 µM
inactive: [10] | [11] | [12] | [13] | [14] | [15] | [16] | [17] | [18] | [19] | [20]

COc1ccc2ccccc2c1
inactive: [2] | [4]

NC(N)=Nc1nc(CSCCC(N)=NS(N)(=O)=O)cs1
inactive: [1] | [4] | [5] | [8] | [9]

CCO[Si](CCCN)(OCC)OCC
inactive: [3] | [4] | [5] | [6] | [7]

CCC[Si](OC(C)=O)(OC(C)=O)OC(C)=O
inactive: [10] | [11] | [12] | [13] | [14] | [15] | [16] | [17] | [18] | [19] | [20]

Oc1ccc2c(c1)Cc1ccccc1-2
inactive: [9]

CNCCC(Oc1ccc(C(F)(F)F)cc1)c1ccccc1 (stereo unspecified)
inactive: [9]
